# The entries come from a sample that favours the strongest signals as a whole.
# What was measured:
# Assay in all cases: glycan array binding signal (z-score within array); higher = stronger binding
# Conditions in all cases: glycan notation: IUPAC condensed, linker removed
# [1] = biological target: Fuc(a1-2)Gal(b1-3)GlcNAc
# In short: (§1)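 The Consortium for Functional Glycomics database supplied 3228 glycan arrays, of which those lacking an available protein sequence were dropped. The binding signal, a within-array Z-score, was averaged across arrays of the same protein sequence and across linkers. Negative scores can be read as non-binding.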
# [2] = biological target: Fuc(a1-2)Gal(b1-3)GlcNAc(b1-2)Man(a1-3)[Fuc(a1-2)Gal(b1-3)GlcNAc(b1-2)Man(a1-6)]Man(b1-4)GlcNAc(b1-4)[Fuc(a1-6)]GlcNAc
# In short: as §1
# [3] = biological target: Fuc(a1-2)Gal(b1-4)GlcNAc(b1-2)Man
# In short: as §1
# [4] = biological target: Fuc(a1-2)Gal(b1-4)[Fuc(a1-3)]GlcNAc
# In short: as §1
# [5] = biological target: Fuc(a1-2)[Gal(a1-3)]Gal(b1-4)GlcNAc(b1-2)Man
# In short: as §1
# [6] = biological target: Fuc(a1-2)[GalNAc(a1-4)]Gal(b1-4)GlcNAc
# In short: as §1
# [7] = biological target: Gal(a1-3)Gal(b1-4)[Fuc(a1-3)]GlcNAc
# In short: as §1
# [8] = biological target: Gal(b1-3)GlcNAc(b1-2)[Gal(b1-3)GlcNAc(b1-6)]Man(a1-6)[Gal(b1-3)GlcNAc(b1-2)Man(a1-3)]Man(b1-4)GlcNAc(b1-4)GlcNAc
# In short: as §1
# [9] = biological target: Gal(b1-3)GlcNAc(b1-3)Gal(b1-4)Glc
# In short: as §1
# [10] = biological target: Gal(b1-3)GlcNAc(b1-3)GalNAc
# In short: as §1
# [11] = biological target: Gal(b1-3)GlcNAc(b1-6)GalNAc
# In short: as §1
# [12] = biological target: Gal(b1-3)[Neu5Ac(b2-6)]GalNAc
# In short: as §1
# [13] = biological target: Gal(b1-4)GlcNAc(b1-2)Man(a1-3)[Gal(b1-4)GlcNAc(b1-2)Man(a1-6)]Man(b1-4)GlcNAc(b1-4)GlcNAc
# In short: as §1
# [14] = biological target: Gal(b1-4)GlcNAc(b1-2)Man(a1-3)[Gal(b1-4)GlcNAc(b1-2)Man(a1-6)]Man(b1-4)GlcNAc(b1-4)[Fuc(a1-6)]GlcNAc
# In short: as §1
# [15] = biological target: Gal(b1-4)GlcNAc(b1-2)Man(a1-3)[GlcNAc(b1-2)Man(a1-6)]Man(b1-4)GlcNAc(b1-4)GlcNAc
# In short: as §1
# [16] = biological target: Gal(b1-4)GlcNAc(b1-2)Man(a1-3)[GlcNAc(b1-4)][Gal(b1-4)GlcNAc(b1-2)Man(a1-6)]Man(b1-4)GlcNAc(b1-4)GlcNAc
# In short: as §1
# [17] = biological target: Gal(b1-4)GlcNAc(b1-2)Man(a1-6)[GlcNAc(b1-2)Man(a1-3)]Man(b1-4)GlcNAc(b1-4)GlcNAc
# In short: as §1
# [18] = biological target: Gal(b1-4)GlcNAc(b1-3)Gal(b1-4)GlcNAc(b1-3)Gal(b1-4)GlcNAc(b1-3)Gal(b1-4)GlcNAc(b1-2)Man(a1-3)[Gal(b1-4)GlcNAc(b1-3)Gal(b1-4)GlcNAc(b1-3)Gal(b1-4)GlcNAc(b1-3)Gal(b1-4)GlcNAc(b1-2)Man(a1-6)]Man(b1-4)GlcNAc(b1-4)GlcNAc
# In short: as §1
# [19] = biological target: Gal(b1-6)Gal
# In short: as §1
# [20] = biological target: Gal3S(b1-4)[Fuc(a1-3)]GlcNAc6S
# In short: as §1
# [21] = biological target: GalNAc(b1-3)Gal
# In short: as §1
# [22] = biological target: GalNAc3S(b1-4)GlcNAc3S
# In short: as §1
# [23] = biological target: GlcNAc(a1-4)Gal(b1-4)GlcNAc(b1-3)Gal(b1-4)GlcNAc(b1-3)Gal(b1-4)GlcNAc
# In short: as §1
# [24] = biological target: GlcNAc(b1-2)Man(a1-3)[GlcNAc(b1-2)Man(a1-6)]Man(b1-4)GlcNAc(b1-4)[Fuc(a1-6)]GlcNAc
# In short: as §1
binder,measurement,setting,value
"PVL (Psathyrella velutina), Q309D1_9AGAR (protein) MSVVVISQALPVPTRIPGVADLVGFGNGGVYIIRNSLLIQVVKVINNFGYDAGGWRVEKHVRLLADTTGDNQPDVVGFGENGVWISTNNGNNTFVDPPKMVLANFAYAAGGWRVEKHIRFMADLRKTGRADIVGFGDGGIYISRNNGGGQFAPAQLALNNFGYAQGWRLDRHLRFLADVTGDGLLDVVGFGENQVYIARNSGNGTFQPAQAVVNNFCIGAGGWTISAHPRVVADLTGDRKADILGFGVAGVYTSLNNGNGTFGAVNLVLKDFGVNSGWRVEKHVRCVSSLTNKKVGDIIGFGDAGVYVALNNGNGTFGPVKRVIDNFGYNQGWRVDKHPRFVVDLTGDGCADIVGFGENSVWACMNKGDGTFGPIMKLIDDMTVSKGWTLQKTVRYAANLYL",glycan array binding signal (z-score),[1],-0.372
same,glycan array binding signal (z-score),[2],-0.362
same,glycan array binding signal (z-score),[3],-0.366
same,glycan array binding signal (z-score),[4],-0.367
same,glycan array binding signal (z-score),[5],-0.372
same,glycan array binding signal (z-score),[6],-0.335
same,glycan array binding signal (z-score),[7],-0.368
same,glycan array binding signal (z-score),[8],-0.349
same,glycan array binding signal (z-score),[9],-0.359
same,glycan array binding signal (z-score),[10],-0.36
same,glycan array binding signal (z-score),[11],-0.364
same,glycan array binding signal (z-score),[12],-0.366
same,glycan array binding signal (z-score),[13],-0.369
same,glycan array binding signal (z-score),[14],-0.555
same,glycan array binding signal (z-score),[15],0.543
same,glycan array binding signal (z-score),[16],-0.369
same,glycan array binding signal (z-score),[17],0.45
same,glycan array binding signal (z-score),[18],0.956
same,glycan array binding signal (z-score),[19],-0.37
same,glycan array binding signal (z-score),[20],-0.344
same,glycan array binding signal (z-score),[21],-0.243
same,glycan array binding signal (z-score),[22],-0.369
same,glycan array binding signal (z-score),[23],4.19
same,glycan array binding signal (z-score),[24],0.519

# From the supplement of paper PMC8728848
